Inconclusive results are not listed. Active and inactive are the calls of the source. How the source made its calls: active means hit-call score of the fitted dose curve at least 0.9, where 1 is the maximum; inconclusive means response in the unintended direction; inactive means score below 0.9.
How the values were obtained:
[1] = molecular target: Cellular tumor antigen p53 (Homo sapiens) (UniProt P04637); experiment: TOX21_p53_BLA_p2_ratio: Tox21 HCT-116 p53 Agonism Beta-lactamase Assay, Ratio, Phase 2 (AID 2283592)
Sequence of Cellular tumor antigen p53 (Homo sapiens) (P04637 whole entry, looked up): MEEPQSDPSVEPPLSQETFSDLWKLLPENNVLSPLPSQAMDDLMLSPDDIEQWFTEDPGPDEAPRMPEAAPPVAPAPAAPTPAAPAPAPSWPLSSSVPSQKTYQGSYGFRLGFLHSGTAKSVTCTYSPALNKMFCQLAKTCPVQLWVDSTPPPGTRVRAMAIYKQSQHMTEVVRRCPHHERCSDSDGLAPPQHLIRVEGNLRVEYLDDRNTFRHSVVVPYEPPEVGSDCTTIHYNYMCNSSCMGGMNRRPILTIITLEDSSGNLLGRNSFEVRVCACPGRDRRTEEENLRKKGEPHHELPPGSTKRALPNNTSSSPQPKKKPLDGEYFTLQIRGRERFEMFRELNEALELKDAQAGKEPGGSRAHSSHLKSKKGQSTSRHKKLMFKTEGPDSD
Outline: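 Ratio endpoint: beta-lactamase cleavage of CCF4-AM, blue (460 nm) over green (530 nm). HCT116 reporter line; 16 h treatment, 37C; substrate 2 h RT.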

[2] = molecular target: Cellular tumor antigen p53 (Homo sapiens) (UniProt P04637); experiment: TOX21_p53_BLA_p3_ratio: Tox21 HCT-116 p53 Agonism Beta-lactamase Assay, Ratio, Phase 3 (AID 2283596)
Outline: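 Cells were seeded at 4000/well, rested 5 h at 37C, then dosed with DMSO compound solutions (217-fold dilution) for 16 h. CCF4-AM substrate was loaded for 2 h at room temperature, and the 460/530 nm emission ratio was fitted for gain of signal versus DMSO.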

[3] = TOX21_p53_BLA_p4_viability: Viability Assessment in the Tox21 HCT-116 p53 Agonism Beta-lactamase Assay, Phase 4 (AID 2283597);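 further: hits lower the luminescence signal meaning cytotoxicity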
Outline: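 Cytotoxicity was inferred from loss of CellTiter-Glo luminescence. HCT116 cells had been dosed with compounds after 5 h plating, incubated 16 h at 37C and 5% CO2, and exposed to the CCF4-AM substrate for 2 h.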

[4] = molecular target: Cellular tumor antigen p53 (Homo sapiens) (UniProt P04637); experiment: TOX21_p53_BLA_p5_ratio: Tox21 HCT-116 p53 Agonism Beta-lactamase Assay, Ratio, Phase 5 (AID 2283599)
Outline: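 HCT-116 p53-bla cells (4000/well) plated 5 h, dosed with compound (217-fold DMSO dilution) for 16 h at 37 C; CCF4-AM substrate 2 h at room temperature. Activity is the 460/530 nm emission ratio (405 nm excitation), fitted in gain-of-signal direction versus DMSO.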

[5] = TOX21_p53_BLA_p5_viability: Viability Assessment in the Tox21 HCT-116 p53 Agonism Beta-lactamase Assay, Phase 5 (AID 2283600)
Outline: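 Luciferase-coupled ATP quantitation of cells treated for 16 h (37C, 5% CO2) with test chemicals delivered in DMSO via a 217-fold dilution; 4000 cells/well; reagent incubated 30 min at room temperature before luminescence reading.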

[6] = Tanguay_ZF_120hpf_MORT_legacy: (Legacy) Oregon State University Tanguay Lab 120 Hour Post-fertilization zebrafish Assay for Mortality (AID 2283633)
Outline: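 Dechorionated Tropical 5D wild-type zebrafish embryos, one per well from 6 hpf, were statically exposed at 28C in the dark until 120 hpf (0.64% DMSO final). Mortality was scored as present/absent by brightfield microscopy, fitted positively versus DMSO.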

[7] = Tanguay_ZF_120hpf_AXIS_legacy: (Legacy) Oregon State University Tanguay Lab 120 Hour Post-fertilization zebrafish Assay for Body Axis Malformation (AID 2283635)
Outline: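 Tropical 5D wild-type zebrafish embryos, dechorionated with pronase at 4 hpf, were placed singly in wells at 6 hpf and exposed statically to test chemical (0.64% DMSO final) at 28C until 120 hpf, then scored by brightfield for body axis defects.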

[8] = Tanguay_ZF_120hpf_EYE_legacy: (Legacy) Oregon State University Tanguay Lab 120 Hour Post-fertilization zebrafish Assay for Eye Malformation (AID 2283636);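 further: binary presence or absence of eye malformation scored by brightfield in 120 hpf larvae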
Outline: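 5D wild-type embryos, pronase-dechorionated at 4 hpf; static exposure 6–120 hpf, 28C, dark; DMSO 0.64% final; 5uM trimethyltin chloride positive control. Binary eye-defect scoring at 120 hpf; dead embryos not scored.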

[9] = Tanguay_ZF_120hpf_SNOU_legacy: (Legacy) Oregon State University Tanguay Lab 120 Hour Post-fertilization zebrafish Assay for Snout Malformation (AID 2283637)
Outline: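 Binary brightfield scoring of snout malformation at 120 hpf. Dechorionated 5D wild-type embryos, one per well, static exposure from 6 hpf at 28C, sealed and dark; final DMSO 0.64% (vol/vol), DMSO as baseline; 5uM trimethyltin chloride positive control.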

[10] = Tanguay_ZF_120hpf_JAW_legacy: (Legacy) Oregon State University Tanguay Lab 120 Hour Post-fertilization zebrafish Assay for Jaw Malformation (AID 2283638)
Outline: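 Tropical 5D wild-type embryos, dechorionated with pronase at 4 hpf, were placed singly per well at 6 hpf and statically exposed at 28C until 120 hpf (0.64% DMSO final). Jaw malformation scored as present/absent by brightfield microscopy at 120 hpf, analyzed relative to DMSO.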

[11] = Tanguay_ZF_120hpf_OTIC_legacy: (Legacy) Oregon State University Tanguay Lab 120 Hour Post-fertilization zebrafish Assay for Otic Vesicle Malformation (AID 2283639)
Outline: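 Wild-type zebrafish larvae, whole-embryo exposure from early stage to 120 hpf at 28C. Binary brightfield scoring of otic vesicle morphology, fitted in the positive direction against the DMSO baseline.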

[12] = Tanguay_ZF_120hpf_PE_legacy: (Legacy) Oregon State University Tanguay Lab 120 Hour Post-fertilization zebrafish Assay for Pericardial Edema (AID 2283640)
Outline: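 Tropical 5D wild-type zebrafish embryos were exposed statically to 120 hpf at 28C, sealed and foil-covered, in 0.64% DMSO final. Pericardial edema was scored present/absent by brightfield microscopy; dead embryos were not scored.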

[13] = Tanguay_ZF_120hpf_BRAI_legacy: (Legacy) Oregon State University Tanguay Lab 120 Hour Post-fertilization zebrafish Assay for Brain Malformation (AID 2283641)
Outline: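 Tropical 5D wild-type zebrafish embryos were exposed statically in sealed, foil-covered plates at 28C until 120 hpf, with 0.64% (vol/vol) final DMSO. Brain malformation was scored present/absent by brightfield microscopy, relative to DMSO baseline.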

[14] = Tanguay_ZF_120hpf_SOMI_legacy: (Legacy) Oregon State University Tanguay Lab 120 Hour Post-fertilization zebrafish Assay for Somite Malformation (AID 2283647)
Outline: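 Tropical 5D wild-type zebrafish embryos, dechorionated with pronase at 4 hpf, were placed singly at 6 hpf and statically exposed until 120 hpf at 28C in 0.64% DMSO. Somite malformation was scored present/absent by brightfield microscopy versus DMSO.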

[15] = Tanguay_ZF_120hpf_CFIN_legacy: (Legacy) Oregon State University Tanguay Lab 120 Hour Post-fertilization zebrafish Assay for Caudal Fin Malformation (AID 2283649)
Outline: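 Tropical 5D wild-type embryos, dechorionated with pronase at 4 hpf, were placed singly in wells at 6 hpf and statically exposed to compound at 28C until 120 hpf (0.64% DMSO). Caudal fin malformation was scored present/absent by brightfield microscopy.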

[16] = Tanguay_ZF_120hpf_PIG_legacy: (Legacy) Oregon State University Tanguay Lab 120 Hour Post-fertilization zebrafish Assay for Pigmentation Malformation (AID 2283650)
Outline: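 Brightfield scoring of pigmentation malformation at 120 hpf, recorded as binary present/absent per larva. Exposure: dechorionated 5D wild-type embryos, one per well, static from 6 hpf at 28C, final DMSO 0.64% (vol/vol). Dead embryos not scored.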

[17] = Tanguay_ZF_120hpf_PFIN_legacy: (Legacy) Oregon State University Tanguay Lab 120 Hour Post-fertilization zebrafish Assay for Pectoral Fin Malformation (AID 2283648);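 further: each larva judged yes or no for fin defect by brightfield with dead larvae skipped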
Outline: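 Binary pectoral fin malformation call at 120 hpf by brightfield microscopy; 5D wild-type zebrafish, chorion removed at 4 hpf, one embryo per well from 6 hpf, static exposure at 28C; DMSO (0.64% final) as baseline.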

[18] = TOX21_p53_BLA_p2_viability: Viability Assessment in the Tox21 HCT-116 p53 Agonism Beta-lactamase Assay, Phase 2 (AID 2283591);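 further: compound exposure lasted 16 h at 37 °C; actives lower the ATP signal meaning cytotoxicity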
Outline: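 HCT116 p53-bla cells, 4000/well, dosed after 5 h plating (217-fold dilution of DMSO stocks) and incubated 16 h at 37C. Viability taken as cellular ATP by CellTiter-Glo luminescence after 30 min RT; signal loss marks cytotoxicity.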

[19] = molecular target: Cellular tumor antigen p53 (Homo sapiens) (UniProt P04637); experiment: TOX21_p53_BLA_p4_ratio: Tox21 HCT-116 p53 Agonism Beta-lactamase Assay, Ratio, Phase 4 (AID 2283601)
Outline: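 HCT-116 p53 beta-lactamase reporter cells (4000/well) preincubated 5 h, then compound (217-fold dilution of DMSO stock) for 16 h at 37C. CCF4-AM substrate added 2 h at room temperature; 460/530 nm emission ratio fitted upward versus DMSO.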

[20] = TOX21_p53_BLA_p3_viability: Viability Assessment in the Tox21 HCT-116 p53 Agonism Beta-lactamase Assay, Phase 3 (AID 2283593);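 further: cells exposed to compound for 16 h before reading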
Outline: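 HCT116 cells, 4000/well, dosed 5 h after plating by pin transfer (217-fold dilution from DMSO stock) and incubated 16 h at 37C, 5% CO2. Viability read as ATP luminescence with CellTiter-Glo after 30 min at room temperature.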

Measured: outcome

CCCCc1ccc(O)cc1
inactive: [1] | [2] | [3] | [4]

Cc1c([N+](=O)[O-])cc2c(c1[N+](=O)[O-])C(C)(C)CC2(C)C
inactive: [1] | [2] | [5]

COCCOCCO
inactive: [6] | [7] | [8] | [9] | [10] | [11] | [12] | [13] | [14] | [15] | [16]

CCCCC(CC)COC(=O)c1c(Br)c(Br)c(Br)c(Br)c1C(=O)OCC(CC)CCCC (stereo not drawn)
inactive: [1] | [2] | [4]

CCNc1nc(Cl)nc(NC(C)(C)C)n1
inactive: [6] | [9] | [11] | [13] | [14] | [17] | [15] | [16]

CC(Cl)(Cl)C(=O)O
inactive: [6] | [7] | [8] | [9] | [10] | [12] | [13] | [14] | [17] | [15] | [16]

O=P1(N(CCCl)CCCl)NCCCO1 (stereo not drawn)
inactive: [18] | [1] | [2] | [4] | [19] | [6] | [7] | [8] | [9] | [10] | [11] | [12] | [13] | [14] | [17] | [15] | [16]

ClC(Cl)(Cl)c1ccccc1
inactive: [2] | [3] | [4] | [5] | [6] | [7] | [8] | [10] | [11] | [14] | [15] | [16]

O=[N+]([O-])c1ccc(Cl)c(Cl)c1
inactive: [6] | [7] | [8] | [9] | [10] | [11] | [12] | [13] | [14] | [17] | [15] | [16]

Nc1cc2c3c(c1)C(c1ccccc1)=N[C@@H](NC(=O)c1cccnc1)C(=O)N3CC2
inactive: [6] | [9] | [10] | [12] | [14] | [17] | [15] | [16]

FC(F)(F)c1ccc(Cl)cc1
inactive: [1] | [20] | [2] | [4]

O=c1[nH]c2ccccc2c(=O)o1
inactive: [1] | [2] | [3] | [4] | [5]

Reference: PubChem BioAssay (EPA / NIEHS)
